Laboratory results from PubChem BioAssay (NCI).
About 83,000 compounds went through this panel and 20% of them were active in at least one assay; those are over-represented in the sample as a whole.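 Cell lines were cultured in 96-well plates, exposed to a single compound concentration, and assessed for percent growth 48 hours later.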 A number with no mark means an inactive call. Activity calls are given as the source filed them. How the source made its calls: active means growth percent below 10; inactive means the rest.

How the values were obtained:
Experiment in all cases: NCI-60 one-dose screen, 48 h (100 = growth as untreated, 0 = no growth, -100 = all killed)
Conditions in all cases: 10 µM unless noted
SK-MEL-2 melanoma = system: SK-MEL-2 melanoma
EKVX NSCLC = system: EKVX NSCLC
SN12C renal = system: SN12C renal
UO-31 renal = system: UO-31 renal
TK-10 renal = system: TK-10 renal
ACHN renal = system: ACHN renal
CAKI-1 renal = system: CAKI-1 renal
A498 renal = system: A498 renal
MOLT-4 leukemia = system: MOLT-4 leukemia

Compound	growth (SK-MEL-2 melanoma)	growth (EKVX NSCLC)	growth (SN12C renal)	growth (UO-31 renal)	growth (TK-10 renal)	growth (ACHN renal)	growth (CAKI-1 renal)	growth (A498 renal)	growth (MOLT-4 leukemia)
COc1ccc2[nH]c(O)c(/C=c3/cc4c(c(-c5cc(OC)c(OC)c(OC)c5)n3)=Nc3ccccc3-4)c2c1	83%	81.3%	80.6%	51.5%	98%	72%	71.6%	43.3%	23.5%
Cc1ccc(-c2cc(-c3ccccc3C)[nH]c(=O)c2C#N)s1	110%	96.9%	91.8%	71.7%	92.1%	90.7%	82.9%	77.5%	93.3%
COc1cccc(Nc2nccc(Nc3ccc4[nH]ncc4c3)n2)c1	-37% (active)	34%	20.2%	-62.1% (active)	-77.7% (active)	-3.17% (active)	-30.8% (active)	12.7%	-32.4% (active)
Cc1cc[c-]cc1.Fc1c[c-]c(-c2ccccn2)c(F)c1.[Pt+2].c1ccc(P(C[PH+](c2ccccc2)c2ccccc2)c2ccccc2)cc1	4.88% (active)	7.66% (active)	6.18% (active)	11.4%	31.5%	-1.88% (active)	0.998% (active)	9.17% (active)	10.7%
COc1ccc(C2=Nc3c(N)ncnc3NC(c3ccc4c(c3)OCO4)C2)cc1 (stereo unspecified)	57.6%	82.1%	102%	79.4%	107%	83.6%	90%	97.5%	105%
O=C(COc1ccc(/C=C2\Oc3ccccc3C2=O)cc1)Nc1nc2c(s1)CCCC2	84%	26.4%	46%	-59.9% (active)	79.7%	65.5%	-98.4% (active)	110%	-64.3% (active)
N#CC1=C(NC=O)Oc2c(ccc3ccccc23)C1c1ccccc1 (stereo unspecified)	29%	67.8%	39.7%	41%	54.6%	43.4%	26.5%	22.9%	39.5%
COC(=O)c1c2c(c(C)[n+]([O-])c1C)C(=O)C(NCc1ccc(F)c(Cl)c1)=CC2=O	29.4%	37.8%	-0.149% (active)	41.7%	58.8%	30.9%	34%	78%	-19.2% (active)
O=C1CCc2c(sc3[nH]c(=S)n(-c4ccc(OC(F)(F)F)cc4)c(=O)c23)C1	58.5%	56.7%	31.4%	44.4%	104%	80.3%	83.6%	107%	47.3%
Cn1c(=O)c2c(nc(Cl)n2CCl)n(C)c1=O	89.9%	112%	106%	93.4%	95.6%	104%	98.5%	118%	99.7%
COc1ccc2[nH]c(O)c(/C=c3/cc4c(c(-c5ccc(F)c(OC)c5)n3)=Nc3ccccc3-4)c2c1	96.3%	89.5%	88.6%	74.7%	87.2%	52.2%	88.3%	69.6%	1.77% (active)
CCCCCCN(CCCCCC)c1ccc(/C=C2/SC(=O)N(c3nc(N4CCCC4)nc(N4CCCC4)n3)C2=O)c(C)c1	53.9%	87.2%	59.9%	52.9%	85.8%	68.5%	82.5%	60.9%	38.1%
c1ccc(Nc2nc(-c3ccccn3)cs2)nc1	27.6%	30.7%	13.4%	0.382% (active)	37%	1.7% (active)	-13.3% (active)	28.3%	14.2%
O=c1cc(-c2ccc(Cl)cc2)[nH]c2ccccc12	79.7%	68.3%	96.9%	74.6%	110%	85.6%	73.7%	75.1%	110%
N#Cc1c(N2CCNCC2)nc2sc3cc(Cl)c(Cl)cc3n2c1=N	112%	98.8%	93.2%	80.8%	141%	102%	101%	115%	70.4%
O=c1ccn2nc3ccccc3c2[nH]1	108%	63.6%	84.8%	76.6%	121%	91.1%	89.4%	125%	108%
CCCCCCCOc1c(OC)cc(C2CC(=O)Nc3c2c(C)nn3-c2nc3ccccc3[nH]2)cc1OC (stereo unspecified)	-56.8% (active)	-26.5% (active)	9.34% (active)	-69.7% (active)	11%	1.49% (active)	-41% (active)	-28.6% (active)	15.2%
O=C(COc1ccc(/C=C2\Oc3ccccc3C2=O)cc1)Nc1nc2ccccc2s1	106%	42.8%	64.4%	-77.2% (active)	134%	72.7%	-83% (active)	115%	-48.8% (active)
Cc1occc1-c1n[nH]c(=S)n1N1C(=O)CSC1=S	107%	99.1%	99.2%	77.6%	99%	102%	85.4%	101%	99.7%
Cc1ccc(C(=O)C2=C(O)C(=O)N(Cc3cccnc3)C2c2ccccc2F)o1 (stereo unspecified)	92.1%	97.7%	95.7%	93.3%	104%	98.5%	105%	95%	90.3%
COc1nc2c(c(=O)n1C)CN(c1ccccc1)C(=O)CN2C	69.6% [100 µM]	58.2% [100 µM]	51.3% [100 µM]	26% [100 µM]	52.3% [100 µM]	46.4% [100 µM]	61.7% [100 µM]	61% [100 µM]	40.6% [100 µM]
O=C(Nc1ccc(-n2cc(-c3ccncc3)c(-c3ccc(Cl)c(O)c3)n2)cc1)N1CCOCC1	110%	–	99.2%	75.6%	117%	97.6%	105%	121%	–
O=C(O)c1ccc2c(c1)CCC2	95.8%	117%	103%	94.4%	107%	104%	101%	139%	91.1%
CCCCCCCCn1ccc2cc(NC(=O)Cn3cc(CN4CCCC4)nn3)ccc21	68.6%	88.8%	44.4%	6.9% (active)	89.9%	89.4%	8.76% (active)	87.2%	32.8%
C=CCn1c(C)nc2cc(Nc3nc(N4CCCC4)nc4ccccc34)ccc21	109%	97.7%	90.3%	68.1%	108%	103%	84.9%	71.4%	49.9%
Cc1ccc(-c2cc3c(cc2O)C2CCCCC2(N2CCOCC2)O3)cc1 (stereo unspecified)	101%	107%	93.1%	84.5%	116%	112%	96%	114%	84.1%
NC(=N\N=C/c1cccc([N+](=O)[O-])c1)/C(N)=N\N=C/c1cccc([N+](=O)[O-])c1	75%	79.5%	86.8%	107%	27.6%	94%	53.8%	61.5%	86%
